The results in this text go back to PubChem BioAssay (NCI).

Compounds without any hit were thinned out: in the full panel of roughly 79,000, 15% have a hit. A number with no mark means an inactive call. The source made the active and inactive calls. Rule as the data show it: active = growth inhibition above about 70%; inactive = the rest.

A short description of assay [1]: NCI Yeast Anticancer Drug Screen. Data for the rad50 strain (AID 155).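 Also: 0% = growth of vehicle-only cultures of the same strain.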 The conditions noted are these: S. cerevisiae rad50 strain growth inhibition, hits give high values. In outline: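 Cells are treated with compound, grown, and their growth is then scored against vehicle-only cultures of the same repair-deficient yeast strain.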
Assay [2] is described as follows: NCI Yeast Anticancer Drug Screen. Data for the mec2-1 strain (AID 157). The conditions noted are these: S. cerevisiae mec2-1 strain, hits give high values. In outline: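 Strain: mec2-1 (DNA repair/cell cycle alteration). Compound exposure, then growth measured; inhibition expressed relative to vehicle.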
A short description of assay [3]: NCI Yeast Anticancer Drug Screen. Data for the sgs1 mgt1 strain (AID 161).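 Also: 0% = growth of cultures given vehicle only.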 The conditions noted are these: S. cerevisiae sgs1 mgt1 strain, hits give high values. In outline:
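Test agents were incubated with a DNA-repair-mutant yeast strain. Growth was then read and compared against vehicle-treated controls.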

Assay [4] in a line: NCI Yeast Anticancer Drug Screen. Data for the cln2 rad14 strain (AID 165).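 Also: 0% = growth equal to vehicle treated cultures.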 The conditions noted are these: S. cerevisiae cln2 rad14 strain, hits give high values. In outline: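 Compounds are applied to the cln2 rad14 yeast strain, and growth is then compared with that of vehicle-treated cultures to give inhibition.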
The nature of assay [5]: NCI Yeast Anticancer Drug Screen. Data for the bub3 strain (AID 167). The conditions noted are these: S. cerevisiae bub3 mutant strain, hits give high values. In outline:
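Part of a panel of yeast mutants defective in DNA damage repair or cell cycle regulation. Each strain is grown with compound, and inhibition is calculated relative to solvent-treated cultures.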

The nature of assay [6]: NCI Yeast Anticancer Drug Screen. Data for the mlh1 rad18 strain (AID 175). The conditions noted are these: S. cerevisiae mlh1 rad18 strain growth inhibition, hits give high values. In outline:
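Read-out is yeast growth inhibition, calculated against vehicle-only controls. The compound was applied to a strain engineered with DNA damage repair alterations.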

Setting [7] is: at 5.0 µM (retest, dose inferred, filed as 0.5).
The mark [8] stands for this setting: at 50.0 µM (retest, dose inferred, filed as 5.0).

Turning to `COc1ccc(/C(Cl)=C(\C=O)c2ccc(Cl)c(Cl)c2)cc1`, the growth inhibition in assay [1] (setting [7]) is 2%; in assay [1] (setting [8]) it was 49%; in assay [1] (at 50.0 µM) it was 99% (active); in assay [2] (setting [7]), 8%; in assay [2] (setting [8]), 70% (active); in assay [2] (at 50.0 µM) it was 98.9% (active). In addition, the growth inhibition in assay [3] (setting [7]) is 13%; in assay [3] (setting [8]), 85% (active); in assay [3] (at 50.0 µM), 99.3% (active); in assay [4] (setting [7]) it was -10%; in assay [4] (setting [8]), 55%; in assay [4] (at 50.0 µM), 92.5% (active). The growth inhibition in assay [5] (setting [7]) is 41%; in assay [5] (setting [8]) it was 82% (active); in assay [5] (at 50.0 µM) it was 97.8% (active); in assay [6] (setting [7]) it was 27%; in assay [6] (setting [8]), 79% (active); in assay [6] (at 50.0 µM) it was 98.2% (active).
Take `CC(C)=CC1C(COC(=O)CCl)C1(C)C` (stereo not drawn): the growth inhibition in assay [1] (setting [7]) is -6%; in assay [1] (setting [8]), 8%; in assay [1] (at 50.0 µM), 1.85%; in assay [2] (setting [7]) it was 3%; in assay [2] (setting [8]), 0%; in assay [2] (at 50.0 µM) it was 44.8%. In addition, the growth inhibition is -2% in assay [3] (setting [7]); 3% in assay [3] (setting [8]); -12.3% in assay [3] (at 50.0 µM); 0% in assay [4] (setting [7]); -11% in assay [4] (setting [8]); -29.4% in assay [4] (at 50.0 µM). For the same compound, the growth inhibition in assay [5] (setting [7]) was 2%; in assay [5] (setting [8]), -5%; in assay [5] (at 50.0 µM), 36.1%; in assay [6] (setting [7]) it was -2%; in assay [6] (setting [8]), 5%; in assay [6] (at 50.0 µM) it was -23.6%.
With `CC1=CC(c2c(O)cc(O)c(C(=O)CCc3ccccc3)c2O)C(C(C)C)CC1` (stereo not drawn), the growth inhibition in assay [1] (setting [7]) is 11%; in assay [1] (setting [8]) it was 88% (active); in assay [1] (at 50.0 µM), 70.8% (active); in assay [2] (setting [7]), 10%; in assay [2] (setting [8]) it was 85% (active); in assay [2] (at 50.0 µM), 83% (active). Also, the growth inhibition is 1% in assay [3] (setting [7]); 91% (active) in assay [3] (setting [8]); 80% (active) in assay [3] (at 50.0 µM); 3% in assay [4] (setting [7]); 87% (active) in assay [4] (setting [8]); 79.2% (active) in assay [4] (at 50.0 µM). Besides, the growth inhibition is 21% in assay [5] (setting [7]); 96% (active) in assay [5] (setting [8]); 76% (active) in assay [5] (at 50.0 µM); 8% in assay [6] (setting [7]); 76% (active) in assay [6] (setting [8]); 82.2% (active) in assay [6] (at 50.0 µM).
On to `O=Nc1c(O)c2ccccc2c2ccc([N+](=O)[O-])cc12`, for which the growth inhibition in assay [1] (setting [7]) is 21%; in assay [1] (setting [8]) it was 64%; in assay [1] (at 50.0 µM) it was 69.8%; in assay [2] (setting [7]), 48%; in assay [2] (setting [8]), 95% (active); in assay [2] (at 50.0 µM) it was 84.8% (active). Moreover, the growth inhibition was 35% in assay [3] (setting [7]); 87% (active) in assay [3] (setting [8]); 91.7% (active) in assay [3] (at 50.0 µM); 12% in assay [4] (setting [7]); 52% in assay [4] (setting [8]); 42.9% in assay [4] (at 50.0 µM). For the same compound, the growth inhibition is 20% in assay [5] (setting [7]); 65% in assay [5] (setting [8]); 85.2% (active) in assay [5] (at 50.0 µM); 37% in assay [6] (setting [7]); 90% (active) in assay [6] (setting [8]); 88% (active) in assay [6] (at 50.0 µM).
Take `CCCCC(=O)c1nc(N(CC2CCCCC2)C(=O)NC)sc1N`: the growth inhibition in assay [1] (setting [7]) is -3%; in assay [1] (setting [8]), 11%; in assay [1] (at 50.0 µM), 1.8%; in assay [2] (setting [7]), -4%; in assay [2] (setting [8]), 35%; in assay [2] (at 50.0 µM), -13.4%. Besides, the growth inhibition was -1% in assay [3] (setting [7]); 57% in assay [3] (setting [8]); 7.75% in assay [3] (at 50.0 µM); -1% in assay [4] (setting [7]); 7% in assay [4] (setting [8]); 44.2% in assay [4] (at 50.0 µM). Besides, the growth inhibition in assay [5] (setting [7]) is -3%; in assay [5] (setting [8]), 33%; in assay [5] (at 50.0 µM), 6.3%; in assay [6] (setting [7]) it was -3%; in assay [6] (setting [8]), 12%; in assay [6] (at 50.0 µM), 16.8%.
`NNC(=O)N/N=C(/CC1(O)C(=O)Nc2ccc(Br)cc21)c1ccccc1` (stereo not drawn): the growth inhibition in assay [1] (setting [7]) is -1%; in assay [1] (setting [8]) it was 83% (active); in assay [1] (at 50.0 µM), 88.3% (active); in assay [2] (setting [7]) it was 1%; in assay [2] (setting [8]), 66%; in assay [2] (at 50.0 µM) it was 83.8% (active). Moreover, the growth inhibition was -2% in assay [3] (setting [7]); 86% (active) in assay [3] (setting [8]); 89.6% (active) in assay [3] (at 50.0 µM); -5% in assay [4] (setting [7]); 48% in assay [4] (setting [8]); 10.2% in assay [4] (at 50.0 µM). Besides, the growth inhibition in assay [5] (setting [7]) is 8%; in assay [5] (setting [8]), 91% (active); in assay [5] (at 50.0 µM), 81.3% (active); in assay [6] (setting [7]), 0%; in assay [6] (setting [8]) it was 71% (active); in assay [6] (at 50.0 µM), 93.7% (active).
